Assay results from PubChem BioAssay AID720549 (National Center for Advancing Translational Sciences (NCATS), 2013).
Several values for one entry are separate records, joined by “and”; a condition that tells them apart may be missing. Equal entries are not always repeated. Results filed as inconclusive are left out. More than one record can exist for a structure, and the calls need not agree. Activity calls are given as the source filed them. Calls follow the shape of the dose curve; as a rule, active = well fitted inhibition curve with a large enough effect; inconclusive = small, poorly fitted or top-dose-only effect; inactive = flat fitted curve, though single readings scatter.

Target: RecQ-like DNA helicase BLM (Homo sapiens) (UniProt P54132)
Sequence (P54132 whole entry, looked up): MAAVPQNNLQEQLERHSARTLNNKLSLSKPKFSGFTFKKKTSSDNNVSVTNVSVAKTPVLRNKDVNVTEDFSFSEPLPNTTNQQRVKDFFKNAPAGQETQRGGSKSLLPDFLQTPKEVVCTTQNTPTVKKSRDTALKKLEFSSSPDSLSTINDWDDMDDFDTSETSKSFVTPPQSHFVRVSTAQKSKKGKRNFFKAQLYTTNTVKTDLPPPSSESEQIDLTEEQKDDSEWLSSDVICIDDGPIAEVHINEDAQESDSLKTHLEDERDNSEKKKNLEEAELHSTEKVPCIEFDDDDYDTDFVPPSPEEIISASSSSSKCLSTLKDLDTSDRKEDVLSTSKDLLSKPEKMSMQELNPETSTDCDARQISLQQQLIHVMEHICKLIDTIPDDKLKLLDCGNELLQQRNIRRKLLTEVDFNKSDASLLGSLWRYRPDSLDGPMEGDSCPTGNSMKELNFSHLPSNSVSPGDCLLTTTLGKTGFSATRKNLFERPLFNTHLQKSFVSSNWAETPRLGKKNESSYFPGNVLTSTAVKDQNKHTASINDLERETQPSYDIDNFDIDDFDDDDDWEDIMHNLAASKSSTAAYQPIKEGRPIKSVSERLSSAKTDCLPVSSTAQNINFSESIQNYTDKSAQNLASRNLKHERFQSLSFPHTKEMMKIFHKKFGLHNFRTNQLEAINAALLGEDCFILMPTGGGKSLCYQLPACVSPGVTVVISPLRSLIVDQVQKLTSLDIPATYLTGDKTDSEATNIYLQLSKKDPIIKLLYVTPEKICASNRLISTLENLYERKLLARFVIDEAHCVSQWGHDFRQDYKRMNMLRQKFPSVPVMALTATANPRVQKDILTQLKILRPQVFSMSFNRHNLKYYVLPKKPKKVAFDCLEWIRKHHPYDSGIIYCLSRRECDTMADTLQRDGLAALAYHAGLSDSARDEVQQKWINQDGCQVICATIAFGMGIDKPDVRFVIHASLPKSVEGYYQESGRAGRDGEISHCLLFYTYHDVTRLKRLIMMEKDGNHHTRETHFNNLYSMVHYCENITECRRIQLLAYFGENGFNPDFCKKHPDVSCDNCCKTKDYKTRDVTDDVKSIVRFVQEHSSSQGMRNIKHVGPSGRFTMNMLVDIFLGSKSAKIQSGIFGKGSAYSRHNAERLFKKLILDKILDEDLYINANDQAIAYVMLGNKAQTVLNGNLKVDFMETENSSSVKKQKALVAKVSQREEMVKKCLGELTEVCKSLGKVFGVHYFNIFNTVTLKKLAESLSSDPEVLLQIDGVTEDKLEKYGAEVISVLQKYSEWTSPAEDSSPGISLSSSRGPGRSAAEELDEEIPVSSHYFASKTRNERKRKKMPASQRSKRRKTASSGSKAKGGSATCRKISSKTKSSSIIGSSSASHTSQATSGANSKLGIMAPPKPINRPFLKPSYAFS
Assay: qHTS for Inhibitors of Bloom's syndrome helicase (BLM): Helicase ATPase Orthogonal Confirmatory Assay for SAR
Conditions: purified BLM helicase ATPase activity assay; series mostly up to 57.1 µM; activity change, negative = inhibition: at the top concentration
From the text: Human RecQ DNA helicases participate in maintenance of genome stability and DNA repair. While other types of helicases have been explored as targets for drug development, members of the RecQ family have remained less well characterized. Mutations of the Bloom helicase gene have been associated with the rare human genetic disease called Bloom syndrome. […] Moreover, identified inhibitors can be used in cells and animal models to examine the consequences of inhibition on the survival of cancer cells where it has been shown that BLM plays an important role.
A fluorescence-based, biochemical assay in 1536 well format was developed to evaluate inhibition of BLM DNA unwinding activity. This assay was used to screen the MLPCN library. The resulting compounds were subjected to orthogonal and secondary biochemical assays to triage the initial hits, to classify compounds based on mode of action and to derive structure activity relationships (SARs) of candidate effectors. The data herein is the result of the Helicase ATPase orthogonal confirmatory assay. This luminescence assay employs a purified BLM enzyme and a single stranded BLM oligo substrate ([…]). For this assay increase in luminescence signal is greater than or equal to 700 RLU. Inhibition is the desired outcome for this assay.
NIH Chemical Genomics Center [NCGC]
NIH Molecular Libraries Probe Centers Network [MLPCN]
Assay Submitter (PI): Opher Gileadi, Structural Genomics Consortium, University of Oxford, UK
Three microliter of reaction buffer (25mM Tris-HCl pH 8.0, 50mM NaCl, 2mM MgCl2, 1mM DTT, and 0.01% Tween- 20, and 2nM BLM enzyme) was dispensed into a 1536-well assay plates (Greiner, solid white medium-binding) via Aurora Discovery BioRAPTR Flying Reagent Dispenser (FRD). Compounds (23nl each in columns 5-48) and control (23nl each in column 2 as dose-response) were transferred via a Kalypsys pintool equipped with a 1536-pin array. The plates were incubated for 15 min at room temperature followed by addition of 1 ul of substrates (200nM single-stranded oligonucleotide and 100uM ATP, final concentrations) to start the reaction. After 15 min., the reaction was terminated by the addition of 2.5ul of ADP-Glo Reagent I (Promega) to each well and incubation at room temperature for 30 min. Next, 5ul of ADP-Glo Reagent II (Promega) was added to each well. After 30 min at room temperature, the luminescence signal was detected using the ViewLux CCD imager. The data was normalized against no-inhibitor and no-enzyme controls and the resulting percent inhibition data were fitted to a sigmoidal dose response using a four-parameter Hill equation.

SMILES	Potency	activity change, negative = inhibition
Cc1cc(NC(=O)Nc2nnc(-c3ccncc3)s2)ccc1C#N	1290 nM (active)	–
O=C(Nc1ccc(Cl)c([N+](=O)[O-])c1)Nc1nnc(-c2ccc(F)cc2)s1	–	-13.3% (inactive)
CCCCCCNC(=O)Nc1nnc(-c2ccncc2)s1	–	11.1% (inactive)
O=C(Nc1ccc(N2CCOCC2)c(C(F)(F)F)c1)Nc1nnc(-c2ccncc2)s1	–	-8.29% (inactive)
O=C(Nc1ccc2ccccc2c1)Nc1nnc(-c2ccncc2)o1	–	6.97% (inactive)
O=C(Nc1ccc(Cl)c(Cl)c1)Nc1nnc(-c2ccc(F)cc2)s1	–	-2.99% (inactive)
O=C(Nc1ccc(Cl)nc1)Nc1nnc(-c2ccncc2)s1	1620 nM (active)	–
Nc1cc(NC(=O)Nc2nnc(-c3ccncc3)s2)ccc1Cl	20400 nM (active)	–
O=C(Nc1ccc(F)c(C(F)(F)F)c1)Nc1nnc(-c2ccncc2)o1	–	-14.1% (inactive)
O=C(Nc1ccc(-n2cncn2)c(C(F)(F)F)c1)Nc1nnc(-c2ccncc2)s1	20400 nM (active)	–
O=C(Nc1ccc(F)c(C(F)(F)F)c1)Nc1nc(-c2ccncc2)cs1	–	1.56% (inactive)
O=C(Nc1ccc(Cl)c(Cl)c1)Nc1nnc(Br)s1	–	-6.98% (inactive)
O=C(Nc1ccc2ccccc2c1)Nc1nnc(Br)s1	–	6.02% (inactive)
N/C(=N\c1nnc(-c2ccncc2)s1)Nc1ccc(F)c(C(F)(F)F)c1	inactive and 20.4 µM (active)	–
c1ccc2[nH]c(Nc3nnc(-c4ccncc4)s3)nc2c1	–	-3.35% (inactive)
O=C(Nc1nnc(-c2ccncc2)s1)Nc1cccc2ccccc12	5610 nM (active)	–
CC(=O)c1cccc(NC(=O)Nc2nnc(-c3ccncc3)s2)c1	–	-4.72% (inactive)
CC(C)(C)NC(=O)Nc1nnc(-c2ccncc2)s1	–	23.3% (inactive)
CCOC(=O)c1cccc(NC(=O)Nc2nnc(-c3ccncc3)s2)c1	–	2.71% (inactive)
O=C(Nc1ccc2sccc2c1)Nc1nnc(-c2cccnc2)s1	–	-29% (inactive)

SMILES	Potency	activity change, negative = inhibition
O=C(Nc1ccc(F)c(C(F)(F)F)c1)Nc1ccc(-c2ccncc2)s1	–	-4.77% (inactive)
O=C(Nc1ccc2ccccc2c1)Nc1nnc(-c2ccc(Cl)cc2Cl)s1	–	-10.8% (inactive)
O=C(Nc1cc(F)cc(F)c1)Nc1nnc(-c2ccncc2)s1	–	-9.82% (inactive)
O=C(Nc1cc(C(F)(F)F)cc(C(F)(F)F)c1)Nc1nnc(-c2ccncc2)s1	–	-0.324% (inactive)
N#Cc1cccc(NC(=O)Nc2nnc(-c3ccncc3)s2)c1	2290 nM (active)	–
COc1ccccc1CNC(=O)Nc1nnc(-c2ccncc2)s1	–	18% (inactive)
O=c1c(Nc2ccc(F)c(C(F)(F)F)c2)c(Nc2nnc(-c3ccncc3)s2)c1=O	–	-11.3% (inactive)
O=C(Nc1ccc(Cl)c(Cl)c1)Nc1ncc(-c2ccncc2)s1	–	-7.96% (inactive)
O=C(Nc1ccc2ccccc2c1)Nc1nnc(-c2ccccc2)s1	–	0.431% (inactive)
Cc1cc(C)c(-c2nnc(NC(=O)Nc3ccc4ccccc4c3)s2)c(C)c1	–	-10.3% (inactive)
Cc1cc(NC(=O)Nc2cccc(-c3ccncc3)n2)ccc1F	–	-5.53% (inactive)
O=C(Nc1ccc2ccccc2c1)Nc1nnc(C2CCCCC2)s1	–	-8.14% (inactive)
Cc1cc(NC(=O)Nc2nnc(C3CCCCC3)s2)ccc1F	–	-1.09% (inactive)
Cc1cc(NC(=O)Nc2nnc(C3CCCCC3)s2)ccc1Cl	–	-5.55% (inactive)
S=C(Nc1ccc(Cl)c(Cl)c1)Nc1nnc(-c2ccncc2)s1	2640 nM (active)	–
O=C(Nc1ccc(Cl)c(Cl)c1)Nc1nnc(N2CCNCC2)s1	–	-19.8% (inactive)
CC(=O)c1ccc(NC(=O)Nc2nnc(-c3ccncc3)s2)cc1	–	-3.59% (inactive)
N#Cc1cc(NC(=O)Nc2nnc(-c3ccncc3)s2)ccc1Br	646 nM (active)	–
O=C(Nc1ccc(Cl)c(Cl)c1)Nc1nnc(-c2ccncc2)s1	6460 nM (active)	–
Cc1ccccc1-c1nnc(NC(=O)Nc2ccc3ccccc3c2)s1	–	-2.23% (inactive)
